Compound activity from PubChem.
Anthrax LF prot – inhibitors of Bacillus anthracis lethal factor protease | P15917 | multiplex microsphere protease cleavage assay, LF | hit rate 0.12% among 360,000 | inhibition, % at 10 µM; also: plate controls were buffer without enzyme for full effect and enzyme alone for no effect
GDH-TPI inh – GDH-TPI coupled enzyme inhibition counter-screen; GDH-TPI coupled enzyme counterscreen, NADH absorbance; hit rate 1.2% among 360,000; inhibition, % at 4.8 µM; AID 588335; in the data active = inhibition above about 30%;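 also: 0% = DMSO wells and 100% = wells lacking the enzyme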
BoNT A protease – BoNT A light chain protease inhibition | multiplex microsphere protease substrate cleavage, flow cytometry | inhibition, % at 10 µM | hit rate 0.17% among 360,000 | AID 588499; also: plate controls were buffer without enzyme for full effect and enzyme alone for no effect
BoNT-F LC inh – BoNT F light chain protease inhibition; Multiplex microsphere protease cleavage assay, flow cytometry; inhibition, % at 10 µM; hit rate 0.22% among 360,000; AID 588497; in the data active = inhibition above about 35%, passing the limit was not always enough; inconclusive = no clear call, values can overlap the other calls; also: plate controls were buffer without enzyme for full effect and enzyme alone for no effect
Autofluor counter – compound fluorescence in toxin protease inhibitor counterscreen; compound autofluorescence counterscreen, microsphere flow cytometry; active compounds read high; fluorescence intensity (test concentration not listed); hit rate 3.1% among 360,000; AID 624483; in the data active = fluorescence intensity above about 16000; inconclusive = no clear call, values can overlap the other calls
FBA Mtb inh – inhibits M. tuberculosis FBA enzyme; inhibition, % at 1 µM; purified M. tuberculosis FBA, fluorescence read-out; hit rate 2.3% among 360,000; AID 588726; P9WQA3; in the data active = inhibition above about 27%;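 also: 0% = vehicle and 100% = reference inhibitor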
Target sequence (P9WQA3 whole entry, looked up): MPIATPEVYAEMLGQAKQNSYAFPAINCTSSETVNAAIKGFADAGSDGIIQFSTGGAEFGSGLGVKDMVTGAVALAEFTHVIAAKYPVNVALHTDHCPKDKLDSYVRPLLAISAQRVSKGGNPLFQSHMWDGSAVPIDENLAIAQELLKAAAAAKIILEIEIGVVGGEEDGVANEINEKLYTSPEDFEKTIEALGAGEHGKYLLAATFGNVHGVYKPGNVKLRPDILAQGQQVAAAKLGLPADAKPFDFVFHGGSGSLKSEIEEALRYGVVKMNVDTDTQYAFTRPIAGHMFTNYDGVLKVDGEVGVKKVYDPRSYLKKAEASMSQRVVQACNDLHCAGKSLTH
The depositor's hits bear a star; ? = inconclusive; nt = no result given; + = active, no number. Compounds with a hit are over-represented: about 6.7% of the library has one in this group of screens. Rule as the data show it, unless noted: active = inhibition above about 30%; inconclusive = no clear call, values can overlap the other calls; inactive = below that.

SMILES	Anthrax LF prot	GDH-TPI inh	BoNT A protease	BoNT-F LC inh	Autofluor counter	FBA Mtb inh
Cc1c(Cl)c(=O)oc2cc(OC(C)C)ccc12	2	25	1	2	10515	+
CC(=O)Nc1ccc(NC(=O)C(C)OC(=O)c2ccc(S(=O)(=O)N3CCCCC3)cc2)cc1 (stereo not drawn)	8	8	1	0	4093	1
Cc1ccccc1NC(=O)c1cccc(N2C(=O)C3C4CCC(C4)C3C2=O)c1 (stereo not drawn)	-1	11	?	-5	23697*	-2
CCOC(=O)c1c(C)oc2ccc(O)c(CN3CCCCC3)c12	-6	-8	0	2	11446	-2
O=C(CN1C(=O)c2ccccc2C1=O)OC(C(=O)c1ccc(Cl)cc1)c1ccccc1 (stereo not drawn)	-1	-9	-4	-6	21488*	1
CCOc1ccc(-c2cc(C(=O)N3CCN(c4ccccn4)CC3)c3ccccc3n2)cc1	0	11	-1	0	22531*	3
Cc1cc(C)n2nc(N)c(N=Nc3ccccc3)c2n1	-22	19	?	?	3717	-10
CN(C)C=Nc1ncc2c3ccccc3n(Cc3ccccc3)c2c1C#N	0	-6	0	0	2360	3
Cc1ccc(-c2ccc(/C=N/n3cnnc3)o2)cc1	-4	25	?	?	4166	2
CCOC(=O)c1c(C)[nH]c(C(=O)COC(=O)c2ccccn2)c1C	-2	-4	2	-1	19471*	1
Cc1ccccc1CN1CCN(CC(=O)NCc2ccccc2)C1=O	-1	-4	-3	-2	20841*	-5
COc1ccc(Cc2nnc(NC(=O)c3ccc(OC(C)=O)cc3)s2)cc1OC	2	10	4	35*	3108	1
Cc1nnc(SCC(=O)NC2CCS(=O)(=O)C2)n1Cc1ccccc1 (stereo not drawn)	-3	1	-1	2	4551	3
COC(=O)c1c(NC(=S)NC(=O)c2ccco2)sc2c1CCCC2	-3	9	-1	-2	6894	-1
Cn1c(=O)c2c(ncn2CC(=O)N/N=C/C(Cl)=C/c2ccccc2)n(C)c1=O	0	14	0	-7	2573	0
Cn1c(=O)c2c(nc(CN3CCN(C(=O)c4ccco4)CC3)n2CCCc2ccccc2)n(C)c1=O	0	-2	0	-4	4203	4
Cc1ccc(N)cc1O	-6	0	0	0	5872	0
Cc1ccccc1C(=O)N/C(=C/c1ccc(-c2cccnc2Cl)o1)C(=O)NCCCN1CCN(C)CC1	0	39*	0	-12	3984	4
O=C(O)CCn1cc(/C=C\C(=O)c2ccc(Cl)cc2)c(-c2cccc(Br)c2)n1	3	38*	0	4	8617	1
CC(C)C(=O)NC(=S)Nc1ccccc1N1CCN(C(=O)c2ccccc2)CC1	-4	3	-1	-4	4211	-2
O=C(C1CCCN(Cc2ccccc2[N+](=O)[O-])C1)N1CCCC1 (stereo not drawn)	3	1	-2	-14	3688	4
c1ccc2sc(-c3ccc4c(c3)OCO4)nc2c1	-3	18	-1	-5	21120*	130*
CC(=O)Nc1ccc(S(=O)(=O)C(C#N)c2nc3ccccc3nc2NCCCO)cc1 (stereo not drawn)	-3	24	2	-2	3438	+
COc1ccc(-c2nc(C#N)c(NC(C)c3ccccc3)o2)cc1OC (stereo not drawn)	-1	13	0	9	3389	144*
O=C(NN=C1CCCC1)c1sc2ccccc2c1Cl	-6	0	-1	-8	3345	-2
SMILES	Anthrax LF prot	GDH-TPI inh	BoNT A protease	BoNT-F LC inh	Autofluor counter	FBA Mtb inh
Cc1cccc(CCN(C(=O)Cc2cccs2)C(C(=O)NC2CCCCC2)c2cccnc2)c1 (stereo not drawn)	0	3	1	2	15958	-4
COc1ccc(OCC(=O)N2CCN(c3nnc(-c4ccc(C)cc4)c4ccccc34)CC2)cc1	-6	4	-5	?	5053	-2
O=C(Nc1ccccc1)c1cc2c(=O)c3ccccc3oc2nc1C(F)(F)F	-4	2	1	-3	8372	-2
COc1ccc(/C=C/C(=O)Oc2cccc(/C=N/NC(=O)Cc3ccc(Br)cc3)c2)cc1	-2	8	-1	-9	5674	3
Cc1cc(=O)oc2cc(OCC(=O)N3CCCC(C)C3)ccc12 (stereo not drawn)	5	11	-1	?	?	24
Cc1c(C)c2ccc(O)c(CN3CCCC3)c2oc1=O	-4	12	4	-12	4168	+
CN(CCOc1ccccc1)CC(=O)Nc1ccc(Cl)c(S(=O)(=O)N(C)C)c1	-3	-6	-1	1	3874	5
N=C1/C(=C/c2ccco2)C(=O)N=C2SC(CC(=O)N3CCCC3)=NN12	-5	31*	-1	1	4603	2
COc1ccc(NC(=O)C2CC(c3cc(OC)c(OC)c(OC)c3)=NO2)cc1OC (stereo not drawn)	-2	2	5	1	21486*	-1
